Only some compounds are listed: those with a hit (about 1.2% of all), similar ones and a draw of the others.
VLA-4 inh: inhibition in a human VLA-4 binding assay; VLA-4 expressing cells, ligand binding flow cytometry; P13612; 330,000 compounds, 0.2% hits; inhibition, % (about 7 µM as worked out from the volumes in the protocol); AID 2557; in the data active = inhibition above about 50%
SKN-1 block: C. elegans SKN-1 inhibition; C. elegans VP596 Pgst-4::GFP/RFP ratio, acrylamide-induced, 24 h; inhibition, % at 21.8 µM; 360,000 compounds, 0.49% hits; AID 624304;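 active = interference check ratio from 0.5 to 1.5 plus GFP to RFP signal ratio inhibition reaching or exceeding a fixed threshold, cut at about 30% in these data, passing the limit was not always enough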
Platelet DG rel: modulates dense granule release in human platelets; human platelet-rich plasma, SFLLRN dense granule ATP release, luminescence; inhibition, %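 (compounds screened at 7.5 µM in platelet-rich plasma)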; 300,000 compounds, 0.22% hits; AID 1663;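 active = mean replicate score, as percent of positive control, at or above 50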
ABCB6 inh MLPCN: human ABCB6 transporter inhibition | 360,000 compounds, 0.19% hits | AID 602162 | K562-ABCB6 porphyrin accumulation, flow cytometry, 1 h; hits give low values | fluorescence ratio to DMSO, % at 10 µM | Q9NP58;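 active = fluorescence ratio to DMSO below 75%, the collection mean minus 3 SD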;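 also: signal is porphyrin accumulated inside mitochondria; 100% equals median channel fluorescence of DMSO control wells; lower ratio means ABCB6 inhibition with less porphyrin fluorescence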
Target sequence (Q9NP58 whole entry, looked up): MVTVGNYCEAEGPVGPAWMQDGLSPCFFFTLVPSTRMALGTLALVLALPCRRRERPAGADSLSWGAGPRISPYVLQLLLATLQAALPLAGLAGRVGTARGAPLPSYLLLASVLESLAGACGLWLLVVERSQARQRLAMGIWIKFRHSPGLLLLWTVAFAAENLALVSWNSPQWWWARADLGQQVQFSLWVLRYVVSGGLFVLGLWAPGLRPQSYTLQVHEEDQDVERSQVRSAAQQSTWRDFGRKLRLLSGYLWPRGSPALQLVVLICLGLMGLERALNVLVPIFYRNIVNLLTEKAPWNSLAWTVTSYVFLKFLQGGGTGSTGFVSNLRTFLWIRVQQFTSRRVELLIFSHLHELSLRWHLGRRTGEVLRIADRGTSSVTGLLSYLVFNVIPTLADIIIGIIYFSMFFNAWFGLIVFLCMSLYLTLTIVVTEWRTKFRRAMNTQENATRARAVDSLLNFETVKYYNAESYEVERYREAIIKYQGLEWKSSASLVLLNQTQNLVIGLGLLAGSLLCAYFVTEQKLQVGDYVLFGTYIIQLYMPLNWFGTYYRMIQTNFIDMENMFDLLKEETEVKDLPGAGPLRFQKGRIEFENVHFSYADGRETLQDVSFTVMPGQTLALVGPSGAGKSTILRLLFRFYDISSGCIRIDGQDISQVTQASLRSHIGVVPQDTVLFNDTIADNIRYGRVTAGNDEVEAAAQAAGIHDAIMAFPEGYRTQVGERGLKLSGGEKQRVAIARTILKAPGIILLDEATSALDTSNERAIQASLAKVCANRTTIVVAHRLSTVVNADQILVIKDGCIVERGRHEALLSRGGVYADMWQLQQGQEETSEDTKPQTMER
CR mimetic SO: caloric restriction mimetics inhibiting age-related superoxide in yeast; S. cerevisiae aged cells, superoxide DHE fluorescence; hits give low values; superoxide response (% of plate mean), % at 10 µM; 330,000 compounds, 0.18% hits; AID 2690;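 active = superoxide response under a set limit, about three screen SD below normal, cut at about 65% in these data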;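 also: yeast aged for seven days with compound at 30 °C before DHE staining; 100% = average MFI of all compound-treated wells on the plate with controls excluded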
VLA-4 mod pick: human VLA-4 allosteric modulation in cherry picked compounds; shares compounds with VLA-4 inh; inhibition, % at 6.7 µM; 1,300 compounds, 2% hits; U937 cells, HUTS-21 LIBS mAb binding, flow cytometry; LDV ligand present at threefold Kd; AID 2813; in the data active = inhibition above about 40%;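 also: 0% = ligand without compound and 100% = no ligand background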
Starred values were filed as active, the others as inactive; nt = no result given; ! = a repeat was not active.

SMILES	VLA-4 inh	SKN-1 block	Platelet DG rel	ABCB6 inh MLPCN	CR mimetic SO	VLA-4 mod pick
CCN(CC)C(=O)c1ccc2nc(-c3ccccc3)c(-c3ccccc3)nc2c1	-0.1	7.8	-12.6	91.0	109.7	nt
CC1(C(=O)NS(=O)(=O)c2cccc(F)c2)CCN1C(=O)CCc1ccccc1 (stereo unspecified)	nt	6.9	nt	98.0	nt	nt
CCOc1cc(OCC)cc(C(=O)NCCN2CCC(n3c(=O)[nH]c4ccccc43)CC2)c1	nt	0.2	nt	100.0	nt	nt
COc1cc(Cl)cc(/C=C/c2ccc3ccccc3n2)c1OC(C)=O	41.2	8.9	6.7	100.0	120.8	-19.2
O=C(Nc1ccc(F)cc1)Nc1cccnc1	-5.7	-4.2	6.7	94.0	96.6	-3.0
Cc1ccc(S(=O)(=O)Nc2ncccn2)cc1	-7.0	2.7	-6.9	100.0	97.5	1.8
CC(C)C(NC(=O)c1ccccc1F)C(=O)NCc1ccccc1 (stereo unspecified)	51.8*	2.2	0.5	99.0	98.0	-6.7
CSc1nc(N)nc2c1ncn2CC(=O)N[C@H](C)c1cccc2ccccc12	53.7*	-1.0	nt	99.0	99.9	3.3
Cc1nn(CC(=O)Nc2ccccc2C(F)(F)F)c(=O)c2cccn12	4.2	-1.7	-13.1	102.0	103.6	nt
C(=N\N=C\c1ccccn1)/c1ccccn1	7.6	3.8	1.2	96.0	99.9	nt
COC(=O)c1sc2nc(N3CCCCC3)c3c(c2c1N)CCCC3	89.8*	21.5	2.0	94.0	106.1	0.0
O=C(COc1ccc(/C=N/NC(=O)c2cc3ccccc3o2)cc1Cl)Nc1ccccc1	78.3*	-3.1	4.9	91.0	110.1	61.2*
Cc1ccc2c(c1)/C(=C/c1ccccc1F)C(=O)N2	41.0	2.6	2.6	103.0	98.5	-12.6
C=CCn1c(SCC(=O)Nc2nc(C)cs2)nnc1C(C)NC(=O)c1ccccc1Cl (stereo unspecified)	54.4*	-6.9	-4.8	101.0	96.5	2.1
COc1ccc(OC)c(C2CC(=O)Nc3cc(OC)c(OC)c(OC)c32)c1 (stereo unspecified)	15.6	16.7	5.8	104.0	105.4	4.7
Cc1ccc(S(=O)(=O)N(C)C[C@H]2Oc3ncc(Br)cc3C(=O)N([C@H](C)CO)C[C@@H]2C)cc1	nt	12.3	nt	94.0	nt	nt
COc1ccc(CCNC(=O)c2ccc(CSc3ccc(Cl)cc3)o2)cc1OC	nt	0.7	nt	89.0	nt	nt
CCOC(=O)c1c(NC2=NS(=O)(=O)c3ccccc32)sc2c1CCC(C)C2 (stereo unspecified)	60.0*	-0.1	-3.8	96.0	98.8	5.4
Cc1cc(=O)[nH]c(-c2cccnc2)n1	10.6	-0.9	-1.8	103.0	93.0	nt
Cc1ccc(/C(O)=C2/C(=O)C(=O)N(CC(=O)O)C2c2ccc([N+](=O)[O-])cc2)cc1 (stereo unspecified)	64.1*	17.9	-2.9	98.0	100.5	5.1
CC(=O)NC(c1ccccc1)c1nc(-c2cc3ccccc3o2)cs1 (stereo unspecified)	nt	-1.3	nt	97.0	nt	nt
Cc1nnc(-c2cccc(Br)c2)c2cn(-c3ccccc3)nc12	-6.3	65.3	3.9	149.0	83.4	nt
CN1CCN(C(=O)c2ccc3c(c2)S(=O)(=O)c2ccccc2C3=O)CC1	9.7	5.2	3.9	104.0	113.7	nt
COC(=O)c1cc(-c2ccc(C)o2)nc2ccccc12	41.1	2.4	2.7	100.0	99.1	-27.3
O=C(NC(c1ccc(-c2ccccc2)cc1)c1cnccn1)C1CCN(Cc2ccc3c(c2)OCO3)CC1 (stereo unspecified)	nt	-6.4	nt	92.0	nt	nt
SMILES	VLA-4 inh	SKN-1 block	Platelet DG rel	ABCB6 inh MLPCN	CR mimetic SO	VLA-4 mod pick
CCOC(=O)NC(=O)/C(C#N)=C/c1ccc(N(C)C)cc1	-16.1	5.0	-27.0	104.0	97.6	2.1
O=C1Nc2ccccc2C(=O)N(Cc2ccccc2)C1C(=O)NC1CC1 (stereo unspecified)	nt	4.4	nt	nt	nt	nt
CCOC(=O)[C@]12CCCC=C1N(Cc1ccc(Cl)cc1Cl)C(=O)[C@H](CC(=O)N1CCN(C(=O)C3CC3)CC1)C2	nt	10.4	nt	95.0	nt	nt
COc1cc(CNC[C@H]2O[C@@H](n3ccc(N)nc3=O)[C@H](O)[C@@H]2O)ccc1OCc1ccc(C)cc1	nt	2.4	nt	99.0	nt	nt
CC1=CC(=O)C=CC1=Nc1ccc(N(C)C)cc1	nt	22.9	nt	97.0	nt	nt
CCc1cc(C(=O)O)c(NC(=O)C(c2ccccc2)c2ccccc2)s1	90.2*	13.3	-56.1	105.0	105.9	0.3

Assay outcomes deposited in PubChem by several laboratories.
